# According to ChEMBL document CHEMBL3988442, “University of Dundee, Small-Polar-MMV Screening Library” (2021):
# In all, about 69,000 compounds went through this assay and about 1,000 (1.4%) showed an effect of 50% or more. This excerpt belongs to a sample that is enriched for strong results.
# Test system: Leishmania donovani
# Experiment: Leishmania intramacrophage assay
# Format: functional, organism-based
# Design: scale not given: in the data most compounds retested in dose-response had high values
smiles,measurement,setting,value
Cc1nc(C)n(C2CCCN(C(=O)c3sccc3C)C2)n1 (stereo not given),Percent Effect,30 µM,16.01%
Cc1cc(C)c(CNC(=O)NCC2Cc3ccccc3O2)c(=O)[nH]1 (stereo not given),Percent Effect,"30.3 µM, […]",1.622%
CC(C)c1noc(CCNC(=O)NCC2Cc3ccccc3O2)n1 (stereo not given),Percent Effect,"30.3 µM, […]",-9.19%
CC(=O)NCCNC(=O)NCC1Cc2ccccc2O1 (stereo not given),Percent Effect,"30.3 µM, […]",52.86%
NS(=O)(=O)CCNC(=O)c1cc(Br)c2c(c1)OCCO2,Percent Effect,"30.3 µM, […]",-2.46%
CC(C)CC(=O)N1C[C@@H]2CCN(c3ncccn3)C[C@@H]2C1.O=C(O)C(F)(F)F,Percent Effect,"30 µM, 30.03 µM",12.14%
CC(C)(C)c1n[nH]cc1CNC1CCC(C(F)(F)F)CC1.Cl (stereo not given),Percent Effect,"30.3 µM, […]",-4.401%
COCCNC(=O)[C@H]1CN(c2ncccn2)C[C@H]2OCC[C@@H]12,Percent Effect,"30.3 µM, […]",52.44%
COCCNC(=O)[C@@H]1CN(c2cc(OC)ncn2)C[C@H]2OCC[C@H]21,Percent Effect,"30.3 µM, […]",7.324%
COCCNC(=O)[C@@H]1CN(c2ncccn2)C[C@H]2OCC[C@H]21,Percent Effect,"30.3 µM, […]",9.036%
CCC1CCC(N(Cc2cc(=O)n(C)c(=O)n2C)C2CC2)CC1 (stereo not given),Percent Effect,"30.3 µM, […]",27.04%
CC1(C)CN(CC(F)(F)F)CCN1CC(N)=O,Percent Effect,"30.3 µM, […]",13.64%
Cc1ccc(OCCn2cnc3oc(C)c(C(=O)O)c3c2=O)cc1,Percent Effect,"30.3 µM, […]",-9.017%
CC(c1nc(C2CC2)no1)N1CCN(CCn2ccccc2=O)CC1 (stereo not given),Percent Effect,"30.3 µM, […]",21.89%
CCCc1noc(C(C)N2CCN(CCn3ccccc3=O)CC2)n1 (stereo not given),Percent Effect,"30.3 µM, […]",52.92%
Cc1noc(C(C)N2CCN(CCn3ccccc3=O)CC2)n1 (stereo not given),Percent Effect,"30.3 µM, […]",29.89%
Cc1nc2ccc(S(=O)(=O)Nc3c(C)nn(CC(=O)O)c3C)cc2s1,Percent Effect,"30.3 µM, […]",-9.195%
CCOC[C@@H]1CC[C@H]2[C@H](CCN2S(=O)(=O)c2ccc(F)cc2)O1,Percent Effect,"30.3 µM, […]",19.83%
CCCC(NC(=O)c1cc(C)n(C2CC2)c1C)c1nnn[nH]1 (stereo not given),Percent Effect,"30 µM, 30.03 µM",2.645%
COc1ccc(Cl)cc1CNCCCn1ccnc1,Percent Effect,"30.3 µM, […]",3.119%
CCOc1c(Cl)cc(Cl)cc1CNCCCn1ccnc1,Percent Effect,"30.3 µM, […]",67.73%
CCOc1c(CNCCCn2ccnc2)cc(Cl)cc1OC.Cl.Cl,Percent Effect,"30.3 µM, […]",35.73%
CCOc1ccc(Cl)cc1CNCCCn1ccnc1,Percent Effect,"30 µM, 30.03 µM",1.663%
CCn1nnc(NCc2cc(Cl)cc(Cl)c2OC)n1,Percent Effect,"30.3 µM, […]",-5.532%
COc1ccc(CN2CCC(O)(CN3CCCCC3)C2)c(C)c1 (stereo not given),Percent Effect,"30.3 µM, […]",67.74%
Cc1cc(F)ccc1CN1CCCC(O)(CN2CCCC2)C1 (stereo not given),Percent Effect,"30.3 µM, […]",37.99%
Cc1cc(F)ccc1CN1CCC(O)(CN2CCCCC2)C1 (stereo not given),Percent Effect,"30 µM, 30.03 µM",37.89%
CCOc1ccc(C(=O)CCC(=O)N(C)Cc2nc(C)c[nH]2)cc1C,Percent Effect,"30.3 µM, […]",-49.88%
CCN(C)C[C@H]1CC[C@@H](Cc2ccc3c(cnn3C)c2)O1,Percent Effect,"30.3 µM, […]",-0.9976%
CN1CCC(N(C)C[C@H]2CC[C@@H](Cc3cccc(CO)c3)O2)CC1,Percent Effect,"30.3 µM, […]",11.6%
CN1CCC(N(C)C[C@H]2CC[C@@H](Cc3ccc4occc4c3)O2)CC1,Percent Effect,"30.3 µM, […]",87.95%
COc1ccc(C[C@@H]2CC[C@H](CN(C)C3CCN(C)CC3)O2)cc1,Percent Effect,"30.3 µM, […]",8.587%
CN1CCC(N(C)C[C@H]2CC[C@@H](Cc3cccc(O)c3)O2)CC1,Percent Effect,"30.3 µM, […]",81.26%
CN1CCC(N(C)C[C@H]2CC[C@@H](Cc3ccc4c(cnn4C)c3)O2)CC1,Percent Effect,"30.3 µM, […]",38.58%
Cc1ccnn1CCC(=O)N1CCCC1c1cc2cccnc2[nH]1.Cl (stereo not given),Percent Effect,"30.3 µM, […]",-28.4%
COCCNC(=O)N1CCCCC1CNC(=O)Nc1ccccc1 (stereo not given),Percent Effect,"30.3 µM, […]",-22.22%
Cc1nc(CNC(=O)N(CCCO)C2CCc3ccccc32)oc1C (stereo not given),Percent Effect,"30.3 µM, […]",21.1%
CC(C)c1cc(C(=O)N2CC[C@@H](c3ccc4c(c3)OCO4)[C@H](O)C2)[nH]n1,Percent Effect,"30.3 µM, […]",26.43%
CCOCC1CN(Cc2cnn(C)c2)Cc2nn(C)cc21.O=C(O)C(F)(F)F (stereo not given),Percent Effect,"30 µM, 30.03 µM",-19.77%
Cc1nn(Cn2ccc(C(=O)N3CCCC3)n2)c(C)c1Cl,Percent Effect,"30.3 µM, […]",14.44%
Cc1nn(Cn2ccc(C(=O)N3CCCC(C)C3)n2)c(C)c1Cl (stereo not given),Percent Effect,"30.3 µM, […]",24.98%
Cc1nn(Cn2ccc(C(=O)N3CCC(C)CC3)n2)c(C)c1Cl,Percent Effect,"30.3 µM, […]",52.68%
Cc1cc(C(=O)NCc2cccnc2N2CCCC(O)C2)[nH]n1 (stereo not given),Percent Effect,"30.3 µM, […]",14.66%
CN(Cc1ccc(Br)c2cccnc12)S(C)(=O)=O,Percent Effect,"30.3 µM, […]",20.74%
O=C(NCCc1cccs1)NCC(O)c1cccc(F)c1 (stereo not given),Percent Effect,30 µM,0.0374%
CCCC(=O)NC1CCc2c(ccc(=O)n2Cc2csc(C)n2)C1.O=C(O)C(F)(F)F (stereo not given),Percent Effect,"30.3 µM, […]",38.16%
Cc1nc(Cn2c3c(ccc2=O)CC(N)CC3)cs1 (stereo not given),Percent Effect,"30.3 µM, […]",24.76%
Cc1nc(Cn2c3c(ccc2=O)CC(NC(N)=O)CC3)cs1 (stereo not given),Percent Effect,"30.3 µM, […]",52.43%
CCN1CC2(CC1=O)CN(Cc1ccncc1)CCN(C(=O)C(C)C)C2.O=C(O)C(F)(F)F.O=C(O)C(F)(F)F (stereo not given),Percent Effect,"30.3 µM, […]",17.44%
O=C(C[C@@H]1COC[C@H]2CN(C3CCCC3)C[C@@H]12)N1CCCCO1.O=C(O)C(F)(F)F,Percent Effect,"30.3 µM, […]",0.3497%
